Measured values: PubChem BioAssay AID651699 (Sanford-Burnham Center for Chemical Genomics, 2012)
In all, about 360,000 compounds went through this assay and about 2,100 (0.58%) were called active. The entries come from a sample that favours actives as a whole. A number with no mark means an inactive call. Cut-off read from the data, not from the text of the source: active = inhibition above about 36%; inactive = the rest.

Each compound was assayed against NEDD8-conjugating enzyme Ubc12 (Homo sapiens) + NEDD8-activating enzyme E1 regulatory subunit (Homo sapiens) (UniProt P61081+Q13564) (assay: NEDD8 transfer onto cullin, blockade – biochemical, TR-FRET, uHTS, NAE and Ubc12, primary screen (AID 651699)). Details: TR-FRET cullin neddylation, at 25 µM, hits give high values.
NEDD8-conjugating enzyme Ubc12 (Homo sapiens) + NEDD8-activating enzyme E1 regulatory subunit (Homo sapiens), sequence (P61081 whole entry, looked up): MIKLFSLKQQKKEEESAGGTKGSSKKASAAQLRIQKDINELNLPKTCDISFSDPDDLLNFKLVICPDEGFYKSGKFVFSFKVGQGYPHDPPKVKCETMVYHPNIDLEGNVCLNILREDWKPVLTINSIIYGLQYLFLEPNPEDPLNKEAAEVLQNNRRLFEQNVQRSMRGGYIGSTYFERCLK
NEDD8-conjugating enzyme Ubc12 (Homo sapiens) + NEDD8-activating enzyme E1 regulatory subunit (Homo sapiens), sequence (Q13564 whole entry, looked up): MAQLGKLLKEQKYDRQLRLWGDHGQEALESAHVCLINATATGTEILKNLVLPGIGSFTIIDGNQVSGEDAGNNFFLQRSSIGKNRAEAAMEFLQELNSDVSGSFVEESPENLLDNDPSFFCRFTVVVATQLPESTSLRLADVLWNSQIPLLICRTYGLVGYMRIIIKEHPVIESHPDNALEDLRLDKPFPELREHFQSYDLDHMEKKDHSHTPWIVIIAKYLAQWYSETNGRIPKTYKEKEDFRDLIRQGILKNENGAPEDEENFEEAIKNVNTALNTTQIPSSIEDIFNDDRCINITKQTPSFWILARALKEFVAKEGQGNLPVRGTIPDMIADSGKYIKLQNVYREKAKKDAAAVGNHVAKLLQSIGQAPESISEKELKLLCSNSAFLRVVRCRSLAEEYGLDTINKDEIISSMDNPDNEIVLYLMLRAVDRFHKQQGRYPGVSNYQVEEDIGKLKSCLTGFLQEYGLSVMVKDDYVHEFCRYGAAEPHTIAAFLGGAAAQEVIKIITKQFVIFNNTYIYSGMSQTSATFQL

SMILES	inhibition
C=CCn1c(SCc2nnc(-c3ccccc3)o2)nnc1C(O)c1ccccc1 (stereo not drawn)	5.64%
Fc1ccccc1/C=N/Nc1cc(N2CCCCC2)ncn1	9.65%
Nc1nnnn1CC(=O)N/N=C/c1ccc(-c2cccc(Cl)c2)o1	49.1% (active)
O=C1NC(c2ccncc2)Nc2sc3c(c21)CCCC3 (stereo not drawn)	44.1% (active)
COc1ccc(NC(=O)CCC(=O)N2CCN(S(=O)(=O)c3ccc(C)cc3)CC2)c(OC)c1	2.78%
Cc1ccc(-n2ncc3c(Nc4cccc(C(=O)O)c4)ncnc32)cc1	38.5% (active)
CCOC(=O)C1=C(N)N2C(=O)C(C)SC2=C(C(=O)OCC)C1c1cc(OC)c(OC)c(OC)c1 (stereo not drawn)	-1.53%
CCC(C)(C(=O)NC1CCCC1)N(C(=O)CNC(C)=O)c1ccc(C)cc1 (stereo not drawn)	-5.51%
O=C(NCCCO)c1cc2c([nH]c3ccccc32)c(-c2ccc(F)cc2)n1	44.3% (active)
CCOc1cc(/C=N/Nc2cc(C)nc3ccc(C)cc23)ccc1O	39.9% (active)
CS(=O)(=O)c1ccc2nc(NC(=O)c3ccc(Cl)nc3)sc2c1	65.7% (active)
CC(=O)Nc1cc(-c2ccc(N3CCN(C)CC3)cc2)cn2c(-c3cccc(C(=O)N(C)C)c3)cnc12	0.78%
CCCNC(=O)CCn1nc(-c2ccccc2)c2ccccc2c1=O	-0.32%
CCCn1c(=O)c(-c2ccccc2)c(O)c2ccccc21	44.3% (active)
O=C(NC(=S)Nc1ccc(Cl)c(C(=O)O)c1)c1cncc(Br)c1	-4.06%
Cc1cccc(OCC(=O)NCCNC(=O)c2cccnc2)c1	2.8%
CC1(C(=O)NS(=O)(=O)c2ccc(C#N)cc2)CCN1C(=O)CC1CCCC1 (stereo not drawn)	-3.86%
CCNC(=O)CN(c1ccc(C)cc1)S(=O)(=O)c1ccc(SC)cc1	-3.17%
O=C(Nc1cc(-c2nn(CC(=O)N3CCCCC3)c(=O)c3ccccc23)ccc1N1CCOCC1)c1ccc(Cl)cc1	20.1%
CC(=O)Oc1c(C(=O)c2nnc(C)o2)c(=O)n(Cc2ccccc2)c2ccccc12	40% (active)
Cc1ccc(C(=O)NNC(=O)OC(C)(C)C)c(Cl)c1	-8.95%
CC(C)Cc1nc(N2CCOCC2)c(C#N)c2c1CCC2	44.8% (active)
COc1cc(F)c(C2=CC(=O)CC(C)(C)C2)cc1F	-23.8%
CN(C(=O)COC(=O)c1cc(-c2ccco2)nc2ccccc12)C1CCS(=O)(=O)C1 (stereo not drawn)	-19.8%

SMILES	inhibition
Cc1ccc(NC(=O)CN(C)C(=O)COC(=O)C(C)(C)Oc2ccc(Cl)cc2)cc1	9.98%
O=S(=O)(NCCCN1CCOCC1)c1ccc(F)c(Cl)c1	-7.79%
CCOC(=O)c1cc(C(C)C)sc1NC(=O)COC(=O)c1nccnc1N	45.2% (active)
Cc1nc2sc(C(=O)c3ccccc3)c(N)c2c2c1CCCC2	47.1% (active)
CCC(C)c1ccc(NC(=S)NCc2ccccn2)cc1 (stereo not drawn)	3.21%
COc1ccc(CNC(=O)C(=O)N2CCC3(CC2)OCCN3S(=O)(=O)c2ccc(C)cc2)cc1	4.54%
COc1cccc2cc(/C(C)=N/NC(=O)c3ccco3)oc12	-10.7%
COc1ccccc1N1CCN(C(=O)c2ccc(NC3=NC4CS(=O)(=O)CC4S3)cc2)CC1 (stereo not drawn)	0.72%
COc1ccc2[nH]c(C(=O)N/N=C/c3cc(OC)c(OC)c(OC)c3)cc2c1	59.3% (active)
Cc1cc(/C=C2/C(=N)N3C(=NC2=O)SN=C3S(C)(=O)=O)c(C)n1-c1ccccc1	44.8% (active)
O=C(CN1CCN(C2CCS(=O)(=O)C2)CC1)N1N=C(c2ccc(Cl)cc2)CC1c1ccco1 (stereo not drawn)	3.58%
COc1ccccc1/C=C/C1=NC(=C\N(C)C)/C(=O)O1	54% (active)
C=CCN1C(=O)C(O)(CC(=O)c2ccccn2)c2ccccc21 (stereo not drawn)	1.24%
O=C(NCc1nnnn1-c1ccc(Cl)cc1)c1ccc2c(c1)OCO2	-5.24%
CC(C)(C)OC(=O)C[C@@H]1C/C=C\C[C@@H](CC(=O)N[C@H](CO)Cc2ccccc2)C(=O)NCCOC1=O	-4.28%
CN(C)c1ccc2c(=O)[nH][nH]c(=O)c2c1	33.3%
Cc1cccc(N)c1SC1CCCCC1O (stereo not drawn)	6.45%
CCOc1ccc2ccccc2c1/C=N/NC(=O)c1c(C)cc(C)[nH]c1=O	-12.9%
COc1ccc(Cl)cc1NC(=O)CN(C)C(=O)c1cn(-c2ccccc2)nc1-c1cccs1	-140%
CCN(CC(=O)Nc1c(F)cccc1F)C(=O)c1ccc(-c2ccc(C(C)=O)cc2)o1	71.9% (active)
CCOc1ccc(NC(=O)CN(C)C(=O)Cc2sc(C)nc2-c2ccc(F)cc2)cc1OCC	-1.44%
O=C(N[C@H]1C/C=C\C(c2ccc(F)cc2)N(Cc2ccccc2)C(=O)C1)OCC1c2ccccc2-c2ccccc21 (stereo partly drawn)	-23.7%
COc1ccc(NC(=O)C2=NNC(=O)CC2)cc1S(=O)(=O)N1CCCCC1	-1.74%
COC(=O)c1ccc2nc(-c3ccc(F)cc3)c(Cc3ccc(C)cc3)n2c1	36.3%

SMILES	inhibition
CC(=O)NNC(=O)c1csc(Cc2c(Cl)sc3ccc(Cl)cc23)n1	45.8% (active)
Cc1ccc(O)c(NC(=O)c2cc(-c3ccco3)on2)c1	5.21%
CCCCCCC(=O)Nc1nc(C)c(-c2csc(Nc3cccc(OC)c3)n2)s1	-13.8%
NC(=O)C1(C(N)=O)OC1c1ccc(Cl)cc1Cl (stereo not drawn)	-3.19%
CSCCC(NS(=O)(=O)/C=C/c1ccccc1)C(=O)N1CCC(C)CC1 (stereo not drawn)	5.25%
COc1ccc(CCN2C(=O)C3CC=C(C)CC3C2=O)cc1OC (stereo not drawn)	1.1%
COc1ccccc1/C=C/C(=O)NC(=S)N1CCOCC1	-10.5%
COc1ccc(/C=C(/NC(=O)c2ccccc2)C(=O)Nc2cccc(C(=O)O)c2)cc1	-5.87%
C/C(=N\Nc1nc(N2CCOCC2)nc(N2CCOCC2)n1)c1ccc([N+](=O)[O-])cc1	-9.47%
COc1ccc(C2OC(=O)CC2C(=O)NC(C)C)cc1 (stereo not drawn)	4.68%
CC(=O)c1ccc(Nc2nc(C(N)c3ccccc3)cs2)cc1 (stereo not drawn)	41.1% (active)
CC(C)Cc1nc(Cl)c(C#N)c2c1CCC2	-5.13%
CCOc1ccc(Cl)cc1-c1cc(C(=O)NCc2cccs2)[nH]n1	-0.82%
CCOC(=O)C1(Cc2ccccc2C)CCCN(C(=O)CCc2c(C)noc2C)C1 (stereo not drawn)	3.81%
Cc1ccc(N/N=C2\COC(C)(C)CC2=O)cc1	0.52%
CCOC(=O)N1CCC(NC(=O)CN2C(=O)COc3ccc(C(C)(C)C)cc32)CC1	-0.68%
CCN1C(=O)/C(=C\N2CCOCC2)SC1=S	-15.3%
CC[C@]12c3[nH]c4ccc(Cl)cc4c3CCN1C(=O)[C@@H](CC(=O)NCCCOC)C[C@@H]2C(=O)N1CCN(C(=O)c2ccco2)CC1	3.68%
O=C(CN1CCN(c2ccccc2O)CC1)NC(=O)NCc1ccccc1	1.32%
CC(=O)N(c1ccc2oc(=O)sc2c1)S(=O)(=O)c1ccc(C)cc1	0.47%
Cc1sc2c(c1C)c(=O)n(-c1ccccc1)c1nncn21	-4.64%
O=C(CN1C(=O)CC(c2ccccc2)=Nc2ccccc21)NC1CCCCC1	-13.9%
Oc1ccccc1CNc1ncc(Br)cc1Br	-3.76%
COc1ccc(C2CC(c3cccs3)=NN2C(=O)CSc2nnc(N)s2)cc1OC (stereo not drawn)	-4.71%

SMILES	inhibition
N#Cc1ccc(/C=C2\CCn3c2nc2cc(C(=O)O)ccc2c3=O)cc1	63.7% (active)
COc1ccc2nc(C)cc(Nc3cccc(C(=O)O)c3)c2c1	-12.3%
COCCNC(=O)Nc1ccc2nc(-c3ccco3)c(-c3ccco3)nc2c1	49.3% (active)
CCSC1=NCCN1S(=O)(=O)c1ccc(F)cc1	8.82%
CC(C)c1ccc(CC(=O)N2CCC2(C)C(=O)NS(=O)(=O)c2ccc(C(C)(C)C)cc2)cc1 (stereo not drawn)	-0.27%
COc1ccc([N+](=O)[O-])cc1NC(=O)COC(=O)/C=C/c1ccco1	-34%
O=C(OCCOCn1cc(Br)c(=O)[nH]c1=O)c1ccccc1	1.74%
N#Cc1cccc(OC(=O)c2ccc3c(=O)n4c(nc3c2)CCC4)c1	-4.93%
O=C(NNC(=O)C1C2CCC(C2)C1C(=O)O)c1ccc(Cl)cc1 (stereo not drawn)	2.72%
COC(=O)c1noc(C)c1-c1ccnn1C(=O)c1ccc(Cl)cc1	-11.9%
CCN(/N=C/c1ccccc1)c1cc(=O)n(C)c(=O)[nH]1	14.3%
CC(NC(=O)CN1CCN(Cc2ccc(Cl)cc2)C1=O)c1ccc2c(c1)OCCO2 (stereo not drawn)	-6.96%
O=C(N/N=C/c1ccsc1)c1cc(O)cc(O)c1	-1.8%
CC(C)CN(C(=O)COC(=O)c1ccc2ccccc2c1)c1c(N)n(Cc2ccccc2)c(=O)[nH]c1=O	3.53%
COc1cccc(C2c3[nH]c4ccccc4c3CCN2Cc2cccc(C)n2)c1 (stereo not drawn)	48.7% (active)
NNC(=O)c1oc2nc(-c3ccccc3)cc(-c3ccco3)c2c1N	51.2% (active)
CCCCC(=O)N(C)c1c(CC)nc2c(OCc3ccc(Cl)cc3Cl)cccn12	8.51%
Cc1nn(-c2ccccc2)c(NC(=O)c2cccs2)c(-c2ccc(Cl)cc2)c1=O	5.28%
Cc1ccc(S(=O)(=O)NCCc2nnc3ccc(SCc4cccnc4)nn23)cc1	-3.01%
CCOC(=O)CSc1nc2c(c(=O)n(Cc3ccccc3Cl)c(=O)n2C)n1C	-3.76%
NS(=O)(=O)c1ccc2nc(NC(=O)CS(=O)(=O)c3ccc(F)cc3)sc2c1	1.17%
